Where “and” joins values, the source holds several entries; their conditions need not be identical. Equal values may be shown once. Some structures have more than one record in an assay (separate samples or runs), and their calls can disagree. Calls of active or inactive are those of the source. Rule for the calls: active = hit-call score of the fitted dose curve at least 0.9, where 1 is the maximum; inactive = score below 0.9.
Tests used:
[1] = target: Transcriptional activator Myb (Homo sapiens) (UniProt P10242); assay: ATG_Myb_CIS: Attagene CIS-FACTORIAL HepG2 Assay for human Myeloblastosis (Myb) Proto-Oncogene Transcription Factor (AID 2282986); conditions: HepG2 Attagene CIS-FACTORIAL Myb reporter transcription; actives raise or lower the signal
Summary of the method: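 HepG2 cells were transiently transfected with cis-regulated multiple reporter transcription units reflecting endogenous Myb activity, then exposed to compound for 24 hours. Reporter mRNA was measured by RT-PCR with capillary electrophoresis; bidirectional fitting versus DMSO baseline.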

[2] = target: Nuclear respiratory factor 1 (Homo sapiens) (UniProt Q16656); assay: ATG_NRF1_CIS: Attagene CIS-FACTORIAL HepG2 Assay for human Nuclear Respiratory Factor 1 (NRF1) Orphan Gene (AID 2282987); conditions: HepG2 NRF1 cis-element reporter, Attagene multiplex; actives raise or lower the signal
Summary of the method: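 HepG2 cells transiently transfected with multiple reporter transcription units under cis-regulatory promoter control, so endogenous transcription-factor activity is read. After 24 h compound exposure, reporter mRNA quantified by RT-PCR, fluorescent labelling, HpaI digestion and capillary electrophoresis; bidirectional fitting versus DMSO.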

[3] = ATG_NFI_CIS: Attagene CIS-FACTORIAL HepG2 Assay for human Nuclear Factor I (NFI) (AID 2282989); conditions: HepG2 cis-regulatory reporter, NFI response element transcription; actives raise or lower the signal
Summary of the method: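 HepG2 cells transiently transfected with cis-element-driven multiplexed reporter transcription units, dosed for 24 h. Reporter mRNA quantified by RT-PCR, fluorescent labelling, HpaI digestion and capillary electrophoresis; bidirectional fit versus DMSO baseline.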

[4] = target: Myc proto-oncogene protein (Homo sapiens) (UniProt P01106); assay: ATG_Myc_CIS: Attagene CIS-FACTORIAL HepG2 Assay for human Myelocytomatosis (Myc) Proto-Oncogene Transcription Factor (AID 2282990); conditions: HepG2, Attagene cis-reporter transcription factor activity; actives raise or lower the signal
Summary of the method: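 DMSO-normalised, bidirectionally fitted reporter mRNA signal. HepG2 cells transfected with cis reporter constructs, treated 24 h; transcripts detected by RT-PCR, 6-FAM primer extension and CE.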

[5] = ATG_NF_kB_CIS: Attagene CIS-FACTORIAL HepG2 Assay for human Nuclear Factor Kappa B (NF-kB) (AID 2282991); conditions: HepG2 Attagene cis-factorial NF-kB reporter mRNA; actives raise or lower the signal
Summary of the method: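 HepG2 cells transiently transfected with multiplexed cis-element reporter units measuring endogenous transcription factor activity; reporter mRNA read 24 h after dosing by RT-PCR, fluorescent labelling, HpaI digestion and capillary electrophoresis. Bidirectional fit against DMSO baseline.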

[6] = ATG_NRF2_ARE_CIS: Attagene CIS-FACTORIAL HepG2 Assay for human Nuclear Factor Erythroid 2 Related Factor 2 (NFR2) response to Antioxidant Response Elements (ARE) (AID 2282992); conditions: HepG2 Attagene ARE/NRF2 reporter, transcription factor activity; actives raise or lower the signal;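 for AC50: reporter mRNA level measured by RT-PCR and capillary electrophoresis fluorescence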
Summary of the method: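 Fluorescence intensity of reporter-specific cDNA fragments, separated by capillary electrophoresis, reflects mRNA induction in transfected HepG2 cells at 24 h. Activity is fitted bidirectionally, DMSO serving as baseline.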

[7] = target: Cellular tumor antigen p53 (Homo sapiens) (UniProt P04637); assay: ATG_p53_CIS: Attagene CIS-FACTORIAL HepG2 Assay for human p53 Transcription Factor (AID 2282994); conditions: HepG2 p53 cis-element reporter, Attagene mRNA; actives raise or lower the signal
Summary of the method: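 Transiently transfected HepG2 (multiple cis reporter transcription units); exposure 24 h; reporter RNA via RT-PCR, 6-FAM extension, 2 h HpaI digest at 37 C, CE detection; DMSO baseline.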

[8] = BSK_3C_TissueFactor: BioMAP Diversity Plus: 3C Assay for Tissue Factor Biomarker Activity (AID 2282997); conditions: BioMAP 3C HUVEC, tissue factor biomarker readout; actives raise or lower the signal
Summary of the method: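 Tissue factor on primary human umbilical vein endothelium was read by ELISA 24 h after dosing, gain or loss relative to DMSO. Cytotoxicity ran alongside via SRB (0.1%, TCA-fixed, 560 nm).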

[9] = BSK_3C_uPAR: BioMAP Diversity Plus: 3C Assay for Urokinase-type plasminogen activator receptor (uPAR) Biomarker Activity (AID 2282998); conditions: BioMAP 3C HUVEC, uPAR biomarker ELISA; actives raise or lower the signal
Summary of the method: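 Human umbilical vein endothelial primary cells were exposed to test chemical for 24 h. Cell-surface uPAR was then quantified by ELISA, and responses were fitted bidirectionally against DMSO as negative control and baseline.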

[10] = ATG_Oct_MLP_CIS: Attagene CIS-FACTORIAL HepG2 Assay for human Octamer-Binding Transcription Factor (Oct) (AID 2282993); conditions: HepG2 Attagene cis-factorial Oct reporter, mRNA; actives raise or lower the signal
Summary of the method: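 HepG2 cells transiently transfected with cis-promoter-driven multiplexed reporter transcription units, dosed for 24 h. Reporter mRNA quantified by RT-PCR, fluorescent labelling, HpaI digestion and capillary electrophoresis; bidirectional fits versus DMSO baseline.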

Measured: AC50

Chain of Transcriptional activator Myb (Homo sapiens) (P10242 whole entry, looked up): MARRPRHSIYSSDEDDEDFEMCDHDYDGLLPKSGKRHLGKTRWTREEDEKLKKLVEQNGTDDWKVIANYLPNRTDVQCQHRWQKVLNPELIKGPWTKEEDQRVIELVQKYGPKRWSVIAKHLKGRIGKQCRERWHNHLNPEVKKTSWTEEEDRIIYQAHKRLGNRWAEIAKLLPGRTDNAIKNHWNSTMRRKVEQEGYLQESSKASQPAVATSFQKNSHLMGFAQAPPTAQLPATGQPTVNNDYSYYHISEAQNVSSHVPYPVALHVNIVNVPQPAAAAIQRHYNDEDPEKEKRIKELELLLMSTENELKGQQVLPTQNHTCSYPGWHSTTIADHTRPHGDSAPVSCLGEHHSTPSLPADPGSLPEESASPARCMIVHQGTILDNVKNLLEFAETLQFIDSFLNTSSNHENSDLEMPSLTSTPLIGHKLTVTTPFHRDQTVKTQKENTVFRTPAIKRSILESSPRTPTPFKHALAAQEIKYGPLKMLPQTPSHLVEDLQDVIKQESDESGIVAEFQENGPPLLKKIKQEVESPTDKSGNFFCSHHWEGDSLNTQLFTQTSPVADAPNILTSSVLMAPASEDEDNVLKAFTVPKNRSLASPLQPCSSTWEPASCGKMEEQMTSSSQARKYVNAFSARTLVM
Chain of Myc proto-oncogene protein (Homo sapiens) (P01106 whole entry, looked up): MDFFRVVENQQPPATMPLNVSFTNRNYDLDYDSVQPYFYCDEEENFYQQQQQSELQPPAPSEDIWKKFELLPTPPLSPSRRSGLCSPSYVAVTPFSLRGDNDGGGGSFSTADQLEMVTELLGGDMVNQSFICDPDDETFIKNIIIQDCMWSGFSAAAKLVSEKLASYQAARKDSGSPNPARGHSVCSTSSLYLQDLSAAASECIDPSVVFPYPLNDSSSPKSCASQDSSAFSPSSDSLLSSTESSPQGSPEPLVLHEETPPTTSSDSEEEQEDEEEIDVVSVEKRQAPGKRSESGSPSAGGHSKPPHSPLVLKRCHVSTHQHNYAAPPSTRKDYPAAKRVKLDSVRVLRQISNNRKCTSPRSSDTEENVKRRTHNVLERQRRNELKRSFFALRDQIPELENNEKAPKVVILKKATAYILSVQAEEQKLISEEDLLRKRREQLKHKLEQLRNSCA
Chain of Nuclear respiratory factor 1 (Homo sapiens) (Q16656 whole entry, looked up): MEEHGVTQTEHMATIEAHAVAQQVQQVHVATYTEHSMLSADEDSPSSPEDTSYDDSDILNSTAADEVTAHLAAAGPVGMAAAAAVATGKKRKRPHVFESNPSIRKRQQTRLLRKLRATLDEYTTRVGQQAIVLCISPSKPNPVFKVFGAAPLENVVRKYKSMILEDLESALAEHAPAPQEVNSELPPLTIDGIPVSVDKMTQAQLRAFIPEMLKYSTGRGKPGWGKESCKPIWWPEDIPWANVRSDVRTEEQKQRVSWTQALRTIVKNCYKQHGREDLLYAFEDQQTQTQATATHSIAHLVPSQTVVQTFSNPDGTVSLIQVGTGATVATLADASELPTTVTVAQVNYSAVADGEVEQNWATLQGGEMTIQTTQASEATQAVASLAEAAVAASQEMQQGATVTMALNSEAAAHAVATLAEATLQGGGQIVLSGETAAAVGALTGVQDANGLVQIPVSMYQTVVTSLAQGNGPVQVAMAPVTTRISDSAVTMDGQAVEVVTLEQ
Chain of Cellular tumor antigen p53 (Homo sapiens) (P04637 whole entry, looked up): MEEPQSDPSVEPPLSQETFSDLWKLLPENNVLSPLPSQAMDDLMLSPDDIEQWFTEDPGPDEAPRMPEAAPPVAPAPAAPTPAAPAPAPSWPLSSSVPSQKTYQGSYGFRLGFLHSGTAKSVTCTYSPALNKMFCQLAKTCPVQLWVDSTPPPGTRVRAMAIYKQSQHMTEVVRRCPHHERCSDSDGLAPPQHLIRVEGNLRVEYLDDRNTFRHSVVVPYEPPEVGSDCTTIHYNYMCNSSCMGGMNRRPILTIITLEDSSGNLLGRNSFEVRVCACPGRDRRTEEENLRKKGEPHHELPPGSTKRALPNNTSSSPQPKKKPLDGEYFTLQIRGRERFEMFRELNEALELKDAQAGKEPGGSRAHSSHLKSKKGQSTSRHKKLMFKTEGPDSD

CCOP(=S)(OCC)Oc1ccc([N+](=O)[O-])cc1
active: [6] 23.5 µM
not listed: [10]
inactive: all other assays above

COP(=O)(OC)SCn1c(=O)oc2cc(Cl)cnc21
active: [6] 8.25 µM
not listed: [10]
inactive: all other assays above

CCc1cccc(CC)c1N(COC)C(=O)CCl
active: [4] 2.68 µM | [6] 3.31 µM
not listed: [7] | [10]
inactive: all other assays above

C=C(C)[C@H]1Cc2c(ccc3c2O[C@@H]2COc4cc(OC)c(OC)cc4[C@@H]2C3=O)O1
active: [5] 0.063 µM | [6] 0.00527 µM | [8] 8.69 µM | [9] 7.25 µM
inactive: [1] | [2] | [3] | [4]

CC(=NC#N)N(C)Cc1ccc(Cl)nc1
not listed: [1]
inactive: all other assays above

COc1cc(OC)nc(Sc2cccc(Cl)c2C(=O)O)n1
not listed: [10]
inactive: all other assays above

O=[N+]([O-])c1cc(C(F)(F)F)c(Cl)c([N+](=O)[O-])c1Nc1ncc(C(F)(F)F)cc1Cl
inactive: [1] | [2] | [3] | [4] | [5] | [6]
active: [2] 21.5 µM | [5] 11.9 µM | [6] 2.7 µM | [8] 1.16 µM and 2.68 µM | [9] 1.05 µM and 3.18 µM

CCCCN(CC)c1c([N+](=O)[O-])cc(C(F)(F)F)cc1[N+](=O)[O-]
active: [6] 6.46 µM | [10] 12.7 µM
not listed: [1]
inactive: all other assays above

O=c1ccc(=O)[nH][nH]1
not listed: [7] | [10]
inactive: all other assays above

C[N+]1(C)CCCCC1
not listed: [1]
inactive: all other assays above

CCOP(=O)(NC(C)C)Oc1ccc(SC)c(C)c1 (centres undefined)
active: [6] 5.22 µM
not listed: [7] | [10]
inactive: all other assays above

CN(C)C(=O)Nc1cccc(C(F)(F)F)c1
not listed: [1] | [7]
inactive: all other assays above

CCC(=O)Nc1ccc(Cl)c(Cl)c1
active: [3] 10.5 µM | [6] 30.7 µM
not listed: [5] | [10]
inactive: all other assays above

FC(F)C(F)(F)OCC(Cn1cncn1)c1ccc(Cl)cc1Cl (centres undefined)
active: [2] 39.5 µM | [6] 35.9 µM | [9] 36.7 µM
not listed: [7] | [10]
inactive: all other assays above

CCCOc1nn(C(=O)NS(=O)(=O)c2ccccc2C(=O)OC)c(=O)n1C
active: [9] 0.0593 µM
inactive: all other assays above

CN(C)[C@@H]1C(=O)C(C(N)=O)=C(O)[C@@]2(O)C(=O)C3=C(O)c4c(O)cccc4[C@@](C)(O)[C@H]3[C@H](O)[C@@H]12
active: [6] 20.8 µM | [10] 13.6 µM
inactive: [1] | [2] | [3] | [4] | [6] | [10] | [8] | [9]

N#CSCSC#N
active: [8] 5.49 µM | [9] 5.93 µM
not listed: [7] | [10]
inactive: all other assays above

CCOC(=O)CC(SP(=O)(OC)OC)C(=O)OCC (centres undefined)
active: [6] 21.9 µM
not listed: [7] | [10]
inactive: all other assays above

CCCSP(=O)(OCC)Oc1ccc(Br)cc1Cl (centres undefined)
active: [6] 2.73 µM | [10] 2.03 µM
inactive: all other assays above

Nc1c(Cl)cc([N+](=O)[O-])cc1Cl
active: [3] 50 µM | [5] 59.5 µM | [6] 41.1 µM
not listed: [7] | [10]
inactive: all other assays above

CCOP(=O)(OCC)Oc1cc(C)nc(C(C)C)n1
not listed: [5]
inactive: all other assays above
